From PubChem BioAssay (Tox21)
Inconclusive results are not listed. Activity calls are given as the source filed them. Unless noted, the call rests on the fitted dose curve.

Experiments:
[1] = qHTS assay to identify small molecule agonists of the vitamin D receptor (VDR) signaling pathway - cell viability counter screen (AID 743224; active means well fitted cell-killing curve with a large enough effect in the repeat runs; further: nearly all actives have a fitted effect of over 50% in size; further: potency means the concentration at half of the fitted maximal effect)
Method in brief: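 VDR-bla cells, 4 h after plating, exposed to compounds for 16 h at 37C; viability then read in the same wells as CellTiter-Glo luminescence after 30 min at room temperature, following the bla FRET read.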

[2] = qHTS assay to identify small molecule antagonists of the vitamin D receptor (VDR) signaling pathway - cell viability counter screen (AID 743225; active means well fitted cell-killing curve with a large enough effect in the repeat runs; further: nearly all actives have a fitted effect of over 50% in size)
Method in brief: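 Read-out: CellTiter-Glo luminescence measured 30 min after reagent addition at room temperature. Cells were VDR-bla HEK 293T exposed 16 h at 37C, 5% CO2, to compound with 3 nM final calcitriol agonist.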

[3] = qHTS assay to identify small molecule agonists of the NFkB signaling pathway - cell viability counter screen (AID 1159515); further: nearly all actives have a fitted effect of over 55% in size; further: potency means the concentration at half of the fitted maximal effect
Method in brief: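 NFkB-bla ME-180 cells, 2,000/well, plated overnight at 37 C; compound added for 5 hr at 37 C. Viability read in the same wells as the bla reporter, by CellTiter-Glo luminescence after 30 min at room temperature.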

[4] = qHTS assay to identify small molecule agonists of the endoplasmic reticulum stress response signaling pathway (AID 1159516; active means well fitted activation curve with a large enough effect in the signal ratio in the repeat runs, not every such curve was filed as active; the % refers to the signal ratio)
Method in brief: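 CellSensor ESRE-bla HeLa cells, 1,500 per well, plated overnight, then exposed to compounds for 5 hr at 37 C. Beta-lactamase reporter read with LiveBLAzer B/G FRET substrate after 2 hr at room temperature, 405 nm excitation, 460 and 530 nm emission.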

[5] = qHTS assay to identify small molecule agonists of the endoplasmic reticulum stress response signaling pathway - cell viability counter screen (AID 1159517);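 further: HeLa cells carrying an ER stress response element beta-lactamase reporter; series mostly up to about 61 µM; nearly all actives have a fitted effect of over 50% in size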
Method in brief: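 Cells, HeLa ESRE-bla; density, 1,500/well; dosing, 5 hr at 37 C, 5% CO2; readout, CellTiter-Glo luminescence after 30 min RT.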

[6] = qHTS assay to identify small molecule antagonists of the retinoid-related orphan receptor gamma (ROR-gamma) signaling pathway - cell viability counter screen (AID 1159520; active means well fitted cell-killing curve with a large enough effect in the repeat runs; further: nearly all actives have a fitted effect of over 50% in size)
Method in brief: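 Cytotoxicity was read from cellular ATP (CellTiter-Glo luminescence) after 16 hr at 37 C with 1 uM doxycycline induction. The inducer was added 2 hr after compound transfer to Tet-on ROR gamma CHO cells.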

[7] = qHTS assay to identify small molecule agonists of the AP-1 signaling pathway - cell viability counter screen (AID 1159525); further: nearly all actives have a fitted effect of over 55% in size; further: potency means the concentration at half of the fitted maximal effect
Method in brief: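 Luminescent ATP readout (Cell Titer Glo, 30 min RT), normalised to DMSO and tetra n-octyl ammonium bromide controls. Cells were ME-180 AP-1-bla in 0.5% dialyzed FBS Opti-MEM, with a 5 h, 37 °C compound exposure.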

[8] = qHTS assay to identify small molecule agonists of the AP-1 signaling pathway (AID 1159526)
[9] = target: Retinoic acid receptor RXR-alpha (Homo sapiens) (UniProt P19793); test: qHTS assay to identify small molecule agonists of the RXR signaling pathway (AID 1159527); further: nearly all actives have a fitted effect of over 35% in size; further: potency means the concentration at half of the fitted maximal effect
Chain of Retinoic acid receptor RXR-alpha (Homo sapiens) (P19793 whole entry, looked up): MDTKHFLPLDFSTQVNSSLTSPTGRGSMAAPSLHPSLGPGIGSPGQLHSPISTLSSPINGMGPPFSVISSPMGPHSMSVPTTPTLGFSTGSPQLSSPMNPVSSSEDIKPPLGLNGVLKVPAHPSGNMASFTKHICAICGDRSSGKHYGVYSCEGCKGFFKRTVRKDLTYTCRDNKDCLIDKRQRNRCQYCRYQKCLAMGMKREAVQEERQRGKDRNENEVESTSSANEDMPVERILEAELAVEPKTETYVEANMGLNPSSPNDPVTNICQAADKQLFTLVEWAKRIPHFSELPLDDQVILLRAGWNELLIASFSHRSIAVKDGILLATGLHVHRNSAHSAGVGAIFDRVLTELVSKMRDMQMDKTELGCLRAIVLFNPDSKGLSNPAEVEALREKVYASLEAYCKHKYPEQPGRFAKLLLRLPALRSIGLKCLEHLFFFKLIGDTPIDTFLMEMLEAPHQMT
Method in brief: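 Read-out: beta-lactamase FRET ratio (405 nm excitation, 460 and 530 nm emission) after 2 hr substrate loading at room temperature. Cells were RXR-alpha-UAS-bla HEK 293T treated with compounds for 16 hr in 2% charcoal-stripped FBS medium.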

Measured: Potency

C[C@H]1C[C@H]2[C@@H]3CCC4=CC(=O)C=C[C@]4(C)[C@@]3(Cl)[C@@H](O)C[C@]2(C)[C@@]1(O)C(=O)CO
not listed: [9]
inactive: all other assays above

O=C(O)c1ccc(-n2nc(-c3ccccc3O)nc2-c2ccccc2O)cc1
not listed: [1] | [9]
inactive: all other assays above

OCc1cc(C(O)CNCCCCCCOCCCCc2ccccc2)ccc1O (centres undefined)
not listed: [2] | [8] | [9]
inactive: all other assays above

Nc1ncn([C@H]2C[C@H](O)[C@@H](CO)O2)c(=O)n1
not listed: [8] | [9]
inactive: all other assays above

C=CCOc1ccccc1OCC(O)CNC(C)C (centres undefined)
not listed: [8] | [9]
inactive: all other assays above

c1ccc(-c2ccccn2)nc1
not listed: [8]
inactive: all other assays above

CCCCCCc1ccc(-c2ccc(C#N)cc2)cc1
not listed: [9]
inactive: all other assays above

NS(=O)(=O)c1ccc(N2CCCCS2(=O)=O)cc1
not listed: [9]
inactive: all other assays above

Cc1c(N)cccc1[N+](=O)[O-]
not listed: [9]
inactive: all other assays above

O=C(NCC1CN(c2ccc(N3CCOCC3=O)cc2)C(=O)O1)c1ccc(Cl)s1 (centres undefined)
not listed: [7]
inactive: all other assays above

C#Cc1cccc(Nc2ncnc3cc(OCCOC)c(OCCOC)cc23)c1
not listed: [8] | [9]
inactive: all other assays above

CCOC(=O)C1=C[C@]2(CC)CCCN3CCc4c(n1c1ccccc41)[C@@H]32
not listed: [8] | [9]
inactive: all other assays above

CCC(C)c1cc(C(C)(C)C)c(O)c(C(C)(C)C)c1 (centres undefined)
active: [9] 0.958 µM
not listed: [8]
inactive: all other assays above

CCCCCCCCCCCCCCCCCCOS(=O)(=O)O
active: [1] 54.9 µM | [3] 43.6 µM | [7] 38.9 µM
inactive: [4] | [5] | [6]

Clc1ccc(Cn2c(CN3CCCC3)nc3ccccc32)cc1
not listed: [2] | [8] | [9]
inactive: all other assays above
